The supplement of paper PMC3334620
The full ranking holds about 33,000 sequences; the median of “E-score (-0.5 to 0.5)” is about -0.015, and the highest 2% start at about 0.3. What follows is part of a selection rich in the highest values, with near analogues and random picks from the rest.

biological target: T1, Abf1 (UniProt P14164); test: PBM E-score (8-mer binding enrichment) (E-score (-0.5 to 0.5)); higher = stronger / more preferred TF binding; details: protein concentration: 200 nM; construct: GST-full length
T1 sequence: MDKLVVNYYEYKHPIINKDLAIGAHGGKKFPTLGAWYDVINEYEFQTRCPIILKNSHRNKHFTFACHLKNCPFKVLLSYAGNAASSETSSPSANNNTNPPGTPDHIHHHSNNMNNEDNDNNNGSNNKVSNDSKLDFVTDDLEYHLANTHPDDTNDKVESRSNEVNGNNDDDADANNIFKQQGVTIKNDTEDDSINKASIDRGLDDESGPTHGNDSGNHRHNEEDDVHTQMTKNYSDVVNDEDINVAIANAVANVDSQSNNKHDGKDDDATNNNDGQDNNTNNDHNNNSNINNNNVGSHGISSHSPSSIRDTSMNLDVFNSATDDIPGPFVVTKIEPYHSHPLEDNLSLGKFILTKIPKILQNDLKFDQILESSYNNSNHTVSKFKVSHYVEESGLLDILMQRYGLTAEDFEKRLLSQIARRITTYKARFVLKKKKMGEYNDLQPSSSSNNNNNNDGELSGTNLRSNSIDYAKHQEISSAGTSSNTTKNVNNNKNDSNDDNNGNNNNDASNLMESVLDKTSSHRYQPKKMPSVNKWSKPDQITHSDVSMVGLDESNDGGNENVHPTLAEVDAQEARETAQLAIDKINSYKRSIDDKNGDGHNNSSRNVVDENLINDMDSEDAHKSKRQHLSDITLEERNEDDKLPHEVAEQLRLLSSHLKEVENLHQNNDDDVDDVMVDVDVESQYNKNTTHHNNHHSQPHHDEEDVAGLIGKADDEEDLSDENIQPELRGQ
Method: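 Universal 'all 10-mer' protein binding microarrays (Agilent AMADID 015681) probed with GST-tagged S. cerevisiae TFs (full-length or DBD) made by in vitro transcription/translation (PURExpress), about 100-200 nM. Bound TF was detected with fluorescent anti-GST. Each ungapped 8-mer (which stands for itself and its reverse complement) is scored by the PBM enrichment score (E-score), a modified Wilcoxon-Mann-Whitney statistic from -0.5 to +0.5, computed with the Universal PBM Analysis Suite. Scale: above 0.35 generally sequence-specific binding.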

Sequence | PBM E-score
ATCATACC | 0.205
CCAGACAG | -0.2
GATTATCA | 0.302
ACACGACT | 0.0619
AGATCACA | 0.138
AATATCAC | 0.441
GTTCGAAC | 0.21
CGTCTTTA | 0.301
TTCATAAA | 0.0402
CTTGTCAC | 0.357
AGTCACTC | 0.232
ATACCGGC | 0.0536
ATTATTAG | 0.164
GATCGCCC | 0.0433
TGCGAAAA | 0.175
ACGAAGGA | 0.0584
ATACGGCC | 0.208
CTTCAGAA | -0.179
AGAGTGAC | 0.288
GGGCAGCA | -0.256
GACTGAAA | -0.037
CGATATCC | 0.17
ACGAACGA | 0.314
ACGACAGA | 0.308
CTCGTTTC | 0.129

Sequence | PBM E-score
ATCTGCAG | -0.106
TAATGAAA | 0.12
ATCATGTC | 0.356
ATATCATG | 0.297
ATCGCTAA | 0.28
GTAAGAAA | 0.176
ACAGCTAG | -0.181
CTCACGTC | 0.0288
AAATCATC | 0.278
CCGGAAGA | 0.0618
TTATTAAA | 0.116
AGACTTTA | 0.0584
CCGACTAC | -0.119
TACGACGA | 0.329
CTATGGGA | -0.0561
GTGACGCA | 0.103
AAACGACG | 0.238
TGTGTGAA | -0.234
AACTAATA | 0.306
CTCGTCAC | 0.336
ATCATTCG | 0.332
AGCGCCAG | -0.0266
ATGTTCTG | 0.093
ATCGTCGC | 0.362
GTAGATCA | 0.319

Sequence | PBM E-score
ATCATGAT | 0.416
CGTGCACG | 0.419
ATAACGAG | 0.24
AGTTTATA | 0.0788
ATCGTATG | 0.302
TCACGACA | 0.257
AACGAACG | 0.144
CATCGTCG | 0.231
GTGATGCA | 0.185
AAGTGAGG | -0.0213
TAAGACTA | -0.0858
ATGCACGC | -0.131
GTCGTGTA | 0.239
AGTTGAGG | -0.116
ATGCACGG | 0.258
TCGTACCA | 0.322
AAGGTTTC | -0.0855
GAAAACTA | -0.0964
GGGGACGA | 0.135
CTTGTTAA | -0.072
GTGACCAC | 0.175
ACCCAGAA | -0.0336
GCGTAAAA | 0.103
AATTTCGT | 0.36
GAGTGTCC | -0.0553

Sequence | PBM E-score
AAACGACA | 0.321
CATGACGA | 0.374
CGACATCC | 0.121
ACCCTACT | -0.231
ACGGCGAC | 0.224
ATATACGG | 0.339
CATGTCAA | 0.105
CAGCGATG | -0.0769
ACGTGTAA | 0.235
CTTCGTAA | 0.161
ATTTCGTC | 0.229
AGTCATTA | 0.037
CGGGATGA | 0.0791
CTTATCCC | -0.0767
CTTAGCGC | 0.117
ACATCACT | 0.415
CCGTAGAC | 0.0491
ATAATCAT | 0.326
ATCGTTCC | 0.068
CAATCGTG | 0.122
ATGTTAAT | -0.0223
TCCGACGA | 0.392
GAGGTATC | 0.047
GCTTGCGA | 0.0664
GAATGATA | 0.397

Sequence | PBM E-score
CCGCGAAC | 0.00614
AACTTAGC | 0.0723
GTCTGCAC | -0.061
CTGATACA | 0.0567
AAACAACG | 0.0689
CTTACGAA | 0.216
ATGCCACC | -0.148
CGTATCAC | 0.281
AGCTGCTC | -0.148
AGTCGTTC | 0.212
ACCGGACC | -0.113
GCTCACCA | -0.17
AATCACCA | 0.24
AAATCGTA | 0.267
GGTGATTA | 0.242
CACAAAGA | 0.0323
ACGGACGG | 0.077
ATCACTAG | 0.357
AGTGGTTA | 0.0354
CTCGTACC | 0.184
GCGTACGC | -0.158
GCAATTCA | -0.0514
AACGGACG | 0.065
ATCGTCGA | 0.289
GAACGATA | 0.301

Sequence | PBM E-score
TAGCCGGA | -0.117
AACACTGC | -0.155
GATCGCTA | 0.157
GCATGTCA | 0.225
AAGACCGG | -0.0657
CTATATAC | 0.364
GACGCCGA | 0.0176
GTCGTAAA | 0.184
ACATCCTA | 0.0617
GTTCTGTA | -0.0186
AGGTAATG | 0.0091
GGTGCACA | -0.05
AAATATCG | 0.271
GCTGAGGA | -0.131
GAAATTCC | -0.102
CGTGATAA | 0.408
AGTGATCC | 0.189
CTGGCGGA | -0.122
ACTTGAAT | 0.0842
AGTAGTTG | 0.067
GCGATAAA | 0.241
CGCGTGAG | 0.00035
AGGTTTCG | -0.199
AGATTTCA | -0.0514
AATCACGC | 0.127

Sequence | PBM E-score
GGCATCAC | 0.0726
CTCGTCAA | 0.0916
AAACGAAG | 0.108
AGTGACTG | 0.175
GCGTGTCA | 0.0814
GCAATGAC | 0.245
GTATGACA | 0.176
ACCGACAA | 0.115
AGTGTCAT | 0.21
AAAGTGAC | 0.343
TGCACGAA | 0.368
CATGATAG | 0.0986
GTACGAAC | 0.418
TCACACGA | 0.297
AAGTGATT | 0.347
ATGACCCC | -0.103
CGTACGCC | 0.155
CCGGGTTC | -0.167
TATGGGCA | -0.0697
ACGTATGA | 0.332
ATTTCCGG | 0.0492
ATGACATA | 0.401
